Experimental data reported in PubChem BioAssay.
The list shows a part of the results. Active and inactive are the calls of the source.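 How the source made its calls, unless noted: active means fluorescence ratio falls more than 5 SD below the full-stimulation control mean, in both duplicate runs; inactive means the rest.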

Columns and labels:
[1] = biological target: Short transient receptor potential channel 4 (Mus musculus) (UniProt Q9QUQ5); test: DAMGO-gated TRPC4 membrane potential modulation – cell-based, second specificity screen, HEK293 TRPC4/mu-opioid, selectivity assay for TRPC6 inhibitor project, confirmation (AID 2776;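 active means compounds whose fluorescence signal differed from control wells by over 3 SD, either direction, in both duplicate plates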); details: HEK293 TRPC4/MOR, membrane potential dye fluorescence, at 10 µM, channel activated by saturating DAMGO dose; active compounds read high
Chain of Short transient receptor potential channel 4 (Mus musculus) (Q9QUQ5 whole entry, looked up): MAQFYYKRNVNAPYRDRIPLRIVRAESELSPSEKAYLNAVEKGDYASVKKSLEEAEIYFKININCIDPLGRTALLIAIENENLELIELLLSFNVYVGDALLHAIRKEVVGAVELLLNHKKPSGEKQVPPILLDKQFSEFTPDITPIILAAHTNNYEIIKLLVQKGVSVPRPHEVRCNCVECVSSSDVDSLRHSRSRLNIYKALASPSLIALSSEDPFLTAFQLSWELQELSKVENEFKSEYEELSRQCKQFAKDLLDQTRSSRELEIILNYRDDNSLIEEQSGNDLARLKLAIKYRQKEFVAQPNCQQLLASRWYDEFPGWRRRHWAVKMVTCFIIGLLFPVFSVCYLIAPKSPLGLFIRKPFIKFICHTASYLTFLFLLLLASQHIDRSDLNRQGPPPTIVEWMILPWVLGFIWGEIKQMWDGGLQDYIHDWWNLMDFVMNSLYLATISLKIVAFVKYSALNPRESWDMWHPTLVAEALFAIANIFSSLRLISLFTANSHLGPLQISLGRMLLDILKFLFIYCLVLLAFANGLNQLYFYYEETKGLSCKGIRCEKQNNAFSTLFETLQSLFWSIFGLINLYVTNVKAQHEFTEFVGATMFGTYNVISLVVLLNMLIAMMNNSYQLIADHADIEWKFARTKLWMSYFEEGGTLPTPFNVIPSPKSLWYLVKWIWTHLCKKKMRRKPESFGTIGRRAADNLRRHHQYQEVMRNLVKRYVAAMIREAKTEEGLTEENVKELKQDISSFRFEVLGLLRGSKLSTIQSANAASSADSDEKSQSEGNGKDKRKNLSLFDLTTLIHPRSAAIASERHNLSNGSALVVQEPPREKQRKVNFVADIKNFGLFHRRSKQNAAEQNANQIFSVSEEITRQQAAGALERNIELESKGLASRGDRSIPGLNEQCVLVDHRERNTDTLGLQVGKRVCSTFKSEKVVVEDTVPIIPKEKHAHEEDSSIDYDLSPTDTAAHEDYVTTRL

[2] = system: transient receptor potential cation channel C4 (TRPC4), mouse; test: membrane potential change in TRPC4 cells – cell-based, HEK293 TRPC4/mu-opioid, membrane potential dye, selectivity assay for TRPC6 inhibitor project, confirmation (AID 2777;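 active means rise or fall in signal beyond 3 SD of buffer-only wells in both replicate plates, either sign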;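 further: integrated kinetic ratio of fluorescence range over baseline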); details: membrane potential fluorescence, at 10 µM
[3] = parental HEK293 depolarization signal interference – cell-based, second counter screen, counter-screen for TRPC6 inhibitor project, confirmation (AID 2779;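 active means membrane potential signal moving either way by over 3 SD of the maximum-effect control, in both duplicate plates, meaning non-specific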); details: parental HEK293 membrane potential dye fluorescence; at 10 µM; maximal acetylcholine challenge after compound addition
[4] = nonspecific voltage dye signal in HEK293 – cell-based, parental HEK293, counter-screen for TRPC6 inhibitor project, confirmation (AID 2780;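 active means membrane potential signal shifting up or down by more than 3 SD of buffer-only wells, on both duplicate plates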;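 on membrane potential signal change: plate controls were buffer EC0 wells for no effect and acetylcholine ECmax wells for full effect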); details: parental HEK293 membrane potential dye fluorescence; at 10 µM
[5] = biological target: Short transient receptor potential channel 6 (Mus musculus) (UniProt Q61143); test: blockers of TRPC6 cation channel activity – HEK293 cells, membrane potential dye, duplicate, confirmation (AID 488960); details: ACh-evoked depolarization, at 10 µM; active compounds read high;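 on inhibition: integrated fluorescence ratio of peak minus minimum over baseline after agonist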
Chain of Short transient receptor potential channel 6 (Mus musculus) (Q61143 whole entry, looked up): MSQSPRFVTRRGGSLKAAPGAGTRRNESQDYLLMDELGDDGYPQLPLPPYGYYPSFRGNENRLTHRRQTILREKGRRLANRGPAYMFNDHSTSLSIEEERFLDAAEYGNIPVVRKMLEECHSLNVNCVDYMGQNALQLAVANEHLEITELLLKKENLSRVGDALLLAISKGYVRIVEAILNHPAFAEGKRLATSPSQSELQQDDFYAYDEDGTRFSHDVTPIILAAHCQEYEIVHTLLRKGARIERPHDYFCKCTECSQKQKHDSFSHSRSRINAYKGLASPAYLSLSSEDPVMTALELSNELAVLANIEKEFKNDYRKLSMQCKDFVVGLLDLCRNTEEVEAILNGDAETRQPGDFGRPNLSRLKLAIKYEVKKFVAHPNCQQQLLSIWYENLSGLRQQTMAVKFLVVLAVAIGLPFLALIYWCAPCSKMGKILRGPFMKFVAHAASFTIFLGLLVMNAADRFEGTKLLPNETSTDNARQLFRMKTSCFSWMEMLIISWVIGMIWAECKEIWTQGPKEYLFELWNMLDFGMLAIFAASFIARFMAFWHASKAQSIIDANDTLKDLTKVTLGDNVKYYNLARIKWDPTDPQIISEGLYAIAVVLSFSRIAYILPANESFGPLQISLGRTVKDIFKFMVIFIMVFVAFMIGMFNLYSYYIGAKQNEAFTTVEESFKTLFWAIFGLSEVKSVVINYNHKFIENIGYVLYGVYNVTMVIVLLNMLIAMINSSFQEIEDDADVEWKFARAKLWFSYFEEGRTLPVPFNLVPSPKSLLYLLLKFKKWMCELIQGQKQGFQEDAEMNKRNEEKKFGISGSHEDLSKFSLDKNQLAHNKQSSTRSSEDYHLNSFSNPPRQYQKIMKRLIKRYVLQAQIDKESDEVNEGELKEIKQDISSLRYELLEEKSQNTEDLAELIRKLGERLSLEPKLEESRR

[6] = biological target: Short transient receptor potential channel 6 (Mus musculus) (UniProt Q61143); test: mouse TRPC6 channel activators, confirmation, HEK293 cells, membrane potential dye, duplicate (AID 488961;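 active means ratio signal rise beyond 5 SD above unstimulated control wells' mean, seen in both duplicate runs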;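 on activation: plate controls were buffer EC0 wells for no effect and acetylcholine ECmax response for full effect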); details: HEK293-TRPC6 membrane potential dye fluorescence, FDSS, at 10 µM; active compounds read high
[7] = system: TRPC4 (transient receptor potential cation channel C4 beta), mouse; test: potentiation of DAMGO EC20 TRPC4 response – cell-based, second round, Fluo-4, HEK293 TRPC4beta/mu-opioid, 1 µM, confirmation (AID 2554;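 active means primary screen hit whose fluorescence ratio, in both repeats, exceeds the weak agonist control mean by 3 SD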); details: DAMGO EC20, Fluo-4 calcium flux, at 1 µM; active compounds read high
[8] = system: TRPC4 beta (transient receptor potential cation channel C4), mouse; test: potentiation of DAMGO EC20 TRPC4 response – cell-based, Fluo-4, HEK293 TRPC4beta/mu-opioid, confirmation (AID 2555;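 active means primary screen hit whose calcium fluorescence ratio, in both repeats, exceeds the weak agonist control mean by 3 SD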); details: DAMGO EC20, Fluo-4 calcium flux, at 10 µM; active compounds read high
[9] = system: TRPC4 (mouse), co-expressed with 5HT1a in HEK293; test: enhancement of serotonin-evoked TRPC4 response – cell-based, second counter screen, HEK293 TRPC4/5HT1a, Fluo-4, counter-screen for TRPC4 potentiator project, confirmation (AID 434979;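 active means signal rise over 3 SD above mean of control wells given weak agonist, in both repeats and first screen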); details: Fluo-4 calcium flux, at 10 µM, serotonin added at its EC20 dose; active compounds read high
[10] = nonspecific voltage dye response without TRPC6 – cell-based, parental HEK293, counter-screen for TRPC6 modulator project, confirmation (AID 488924;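 active means membrane potential signal moves up or down beyond 5 SD from buffer-only wells, on both duplicate plates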); details: parental HEK293, membrane potential dye fluorescence; at 10 µM
[11] = membrane potential response modulators in host HEK293 cells – cell-based, second counter-screen, parental HEK293, membrane potential dye, counter-screen for TRPC6 modulator project, confirmation (AID 488926;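 active means membrane potential signal drops by more than 5 SD from the mean control signal, in both duplicate plates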;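 on inhibition: plate controls were acetylcholine ECmax control wells for no effect and buffer only wells for full effect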); details: parental HEK293, membrane potential dye fluorescence, at 10 µM, after compound, maximal acetylcholine stimulation; active compounds read high
[12] = system: Transient receptor potential cation channel subfamily C member 4 (mouse); test: off-target membrane potential effects via mouse TRPC4 – cell-based, HEK293 TRPC4/mu-opioid, membrane potential dye, selectivity assay for TRPC6 modulator project, confirmation (AID 488927;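 active means membrane potential signal moved up or down beyond 5 SD of buffer control wells, in both duplicate plates, actives on both sides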;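 on percent change from control (negative = decrease, positive = increase): plate controls were assay buffer wells for no effect and DAMGO maximal-effect wells for full effect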); details: membrane potential fluorescence, at 10 µM
[13] = system: TRPC4 (transient receptor potential cation channel C4), mouse; test: DAMGO-evoked mouse TRPC4 response blockade – cell-based, second screen, HEK293 TRPC4/mu-opioid, membrane potential dye, selectivity assay for TRPC6 modulator project, confirmation (AID 488928;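 active means drop in membrane potential signal beyond 5 SD of the control wells in both duplicate plates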;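 further: TRPC4 counter screen for TRPC6 hits run under conditions tuned for TRPC6 not TRPC4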); details: membrane potential dye fluorescence, at 10 µM, stimulated with maximal-effect DAMGO; active compounds read high
[14] = biological target: Potassium voltage-gated channel subfamily KQT member 1 (Homo sapiens) (UniProt P51787); test: blockers of human KCNQ1 channel – cell-based, Tl flux, duplicate, confirmation (AID 588353;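 active means primary screen active, with duplicate mean exceeding buffer control mean plus 3 SD of buffer wells, cut at about 28% in these data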;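 further: 0% = buffer control ratio and 100% = XE991 inhibitor control ratio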); details: KCNQ1 cell line, FluxOR thallium flux fluorescence, at 10 µM, active compounds read high
Chain of Potassium voltage-gated channel subfamily KQT member 1 (Homo sapiens) (P51787 whole entry, looked up): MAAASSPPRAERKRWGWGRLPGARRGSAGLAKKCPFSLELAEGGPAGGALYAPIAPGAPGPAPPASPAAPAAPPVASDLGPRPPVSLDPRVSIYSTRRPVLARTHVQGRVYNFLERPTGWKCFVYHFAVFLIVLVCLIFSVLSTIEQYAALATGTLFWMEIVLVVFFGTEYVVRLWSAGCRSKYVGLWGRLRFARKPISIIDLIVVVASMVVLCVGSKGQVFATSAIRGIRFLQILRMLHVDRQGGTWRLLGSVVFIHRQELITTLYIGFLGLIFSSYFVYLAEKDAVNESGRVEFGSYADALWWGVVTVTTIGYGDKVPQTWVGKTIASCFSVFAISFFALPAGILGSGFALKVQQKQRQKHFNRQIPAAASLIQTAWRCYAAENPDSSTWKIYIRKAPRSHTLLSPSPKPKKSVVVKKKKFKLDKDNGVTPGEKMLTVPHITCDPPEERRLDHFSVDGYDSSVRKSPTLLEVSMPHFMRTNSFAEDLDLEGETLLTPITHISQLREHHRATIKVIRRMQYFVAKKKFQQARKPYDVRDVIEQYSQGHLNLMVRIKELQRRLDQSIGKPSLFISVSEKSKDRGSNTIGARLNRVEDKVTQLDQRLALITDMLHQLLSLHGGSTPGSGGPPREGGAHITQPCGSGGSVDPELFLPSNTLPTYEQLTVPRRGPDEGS

[15] = nonspecific activity in CHO-K1 cells without KCNQ1 – parental CHO cells, Tl flux, counter-screen for KCNQ1 inhibitor project (AID 588366;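 active means mean of duplicate thallium-flux fluorescence ratios in parental host cells more than 5 SD below the buffer control mean, cut at about 0.38 in these data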;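 further: ratio is peak minus minimum fluorescence divided by baseline fluorescence; actives read low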); details: parental CHO-K1, FluxOR thallium flux fluorescence ratio; at 10 µM; active compounds read low; zero means no signal rise above baseline
[16] = biological target: Potassium voltage-gated channel subfamily KQT member 2 (Rattus norvegicus) (UniProt O88943); test: block of rat KCNQ2 potassium channel – cell-based, selectivity assay for KCNQ1 inhibitor project (AID 651746;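 active means mean percent inhibition of the KCNQ2 thallium signal more than 5 SD above the buffer-only control wells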;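 further: 0% = buffer control wells and 100% = XE-991 inhibitor control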); details: KCNQ2 cells, FluxOR thallium flux fluorescence, at 10 µM; active compounds read high
Chain of Potassium voltage-gated channel subfamily KQT member 2 (Rattus norvegicus) (O88943 whole entry, looked up): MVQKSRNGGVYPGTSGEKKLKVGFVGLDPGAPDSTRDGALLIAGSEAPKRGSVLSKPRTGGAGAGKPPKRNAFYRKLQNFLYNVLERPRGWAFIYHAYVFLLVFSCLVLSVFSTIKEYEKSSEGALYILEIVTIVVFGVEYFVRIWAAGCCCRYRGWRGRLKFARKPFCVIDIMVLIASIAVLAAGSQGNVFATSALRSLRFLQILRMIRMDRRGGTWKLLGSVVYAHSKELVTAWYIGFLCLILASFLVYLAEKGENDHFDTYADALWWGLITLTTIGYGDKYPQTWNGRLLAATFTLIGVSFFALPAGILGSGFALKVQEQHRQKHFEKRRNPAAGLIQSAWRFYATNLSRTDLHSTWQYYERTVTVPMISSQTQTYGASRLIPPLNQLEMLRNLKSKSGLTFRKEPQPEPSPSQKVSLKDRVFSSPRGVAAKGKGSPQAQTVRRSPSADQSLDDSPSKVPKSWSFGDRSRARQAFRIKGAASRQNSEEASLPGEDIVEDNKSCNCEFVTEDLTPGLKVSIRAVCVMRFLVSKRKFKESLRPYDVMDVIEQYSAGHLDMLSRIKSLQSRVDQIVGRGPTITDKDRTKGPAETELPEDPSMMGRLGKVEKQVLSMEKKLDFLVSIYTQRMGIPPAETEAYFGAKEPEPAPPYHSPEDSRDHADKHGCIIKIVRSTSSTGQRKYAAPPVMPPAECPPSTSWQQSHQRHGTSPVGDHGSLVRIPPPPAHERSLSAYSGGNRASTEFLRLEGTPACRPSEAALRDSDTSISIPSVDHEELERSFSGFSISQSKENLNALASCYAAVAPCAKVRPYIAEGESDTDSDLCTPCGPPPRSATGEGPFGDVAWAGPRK

[17] = biological target: Potassium voltage-gated channel subfamily E member 1 (Homo sapiens) + Potassium voltage-gated channel subfamily KQT member 1 (Homo sapiens) (UniProt P15382+P51787); test: block of human IKs channel complex – CHO-K1 cells, thallium flux, FluxOR, selectivity assay for KCNQ1 inhibitor project (AID 652147;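 active means mean percent inhibition of duplicate wells above the buffer-only control mean plus 3 SD of those controls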;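 further: 0% = buffer only wells and 100% = XE-991 inhibitor control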); details: KCNQ1/KCNE1 cells, FluxOR thallium flux fluorescence, at 10 µM; active compounds read high
Chain of Potassium voltage-gated channel subfamily E member 1 (Homo sapiens) + Potassium voltage-gated channel subfamily KQT member 1 (Homo sapiens) (P51787 whole entry, looked up): as the sequence (P51787 whole entry, looked up) above

[18] = nonspecific flux increase, KCNQ1-free cells – parental CHO cells, counter-screen for KCNQ1 potentiator project (AID 493006;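 active means duplicate-averaged activation above buffer control mean plus 5 SD of those controls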); details: parental CHO-K1 cells, FluxOR thallium flux, at 10 µM; active compounds read high
[19] = biological target: Potassium voltage-gated channel subfamily KQT member 1 (Homo sapiens) (UniProt P51787); test: enhancement of KCNQ1 channel thallium flux – FluxOR thallium flux, CHO cells, duplicates, confirmation (AID 493007;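 active means potentiation averaged over duplicate wells exceeding buffer-only control mean by more than 3 SD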;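 further: cells depolarized by a potassium plus thallium sulfate stimulus after compound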); details: KCNQ1 cell line, FluxOR thallium flux fluorescence, at 10 µM; active compounds read high, % of reference activator effect, buffer zero
[20] = biological target: Potassium voltage-gated channel subfamily KQT member 2 (Rattus norvegicus) (UniProt O88943); test: KCNQ2 thallium flux enhancement – KCNQ2-CHO-K1 cells, selectivity assay for KCNQ1 potentiator project (AID 493009;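 active means mean duplicate potentiation above the buffer control mean plus 5 SD of buffer wells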;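 further: assay conditions were tuned for KCNQ1 rather than KCNQ2 modulators; signal is max minus min fluorescence divided by baseline after thallium stimulus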); details: FluxOR thallium flux fluorescence, at 10 µM; active compounds read high, scaled: buffer 0, activator control 100
[21] = biological target: Potassium voltage-gated channel subfamily KQT member 1 (Homo sapiens) (UniProt P51787); test: KCNQ1 activators by electrophysiology – IonWorks patch clamp, KCNQ1-CHO cells, orthogonal assay for KCNQ1 potentiator project, confirmation (AID 493184;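 active means current rise at least 3 SD above the untreated control mean in each of two repeat wells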); details: automated patch clamp current, at 10 µM; active compounds read high

CCN(CC)CCn1c2ccc(Cl)cc2c2nc(C)sc21
active: inhibition [1] 57.5% | membrane potential signal change [4] -267% | inhibition [5] 49.7%
inactive: outcome [2] | outcome [3] | outcome [6]

Cc1cc(Nc2ccc(N3CCOCC3)cc2)c2cccc(C)c2n1
active: inhibition [1] 59% | activity change, negative = inhibition [2] -24.1% | signal change vs control [3] 26.5% | membrane potential signal change [4] -362%
inactive: outcome [5] | outcome [6]

CC(C)c1ccc(OCC(O)Cn2cnc3ccccc32)cc1 (stereo unspecified)
inactive: outcome [1] | outcome [2] | outcome [3] | outcome [4] | outcome [5] | outcome [6]

O=C(CCN1CCN(Cc2ccccc2)CC1)Nc1nccs1
active: potentiation [7] 19% | potentiation [8] 11% | potentiation [9] 17%

C=C(C)c1cccc(C(C)(C)NC(=O)NCCN(CC)CC)c1
inactive: outcome [1] | outcome [3] | outcome [6]
active: activity change, negative = inhibition [2] 1.45% | membrane potential signal change [4] 0.09% | inhibition [5] 54.4%

CCOC(=O)C1=NN(c2ccc(Cl)cc2)/C(=C/C2=NCCc3cc(OC)c(OC)cc32)S1
active: percent change from control (negative = decrease, positive = increase) [12] -15.5%
inactive: outcome [10] | outcome [11] | outcome [13] | outcome [5] | outcome [6]

CCCCCCn1cc(C(=O)O)c(=O)c2cc(F)c(N3CCCCC3)cc21
inactive: outcome [10] | outcome [11] | outcome [13] | outcome [5]
active: percent change from control (negative = decrease, positive = increase) [12] 11% | activation [6] 39.5%

CCN(CC)CCNc1nc(-c2ccc(OC(F)F)cc2)c(C)s1
inactive: outcome [10] | outcome [11] | outcome [12] | outcome [5] | outcome [6]
active: inhibition [13] 50.5%

Cc1cccn2c(=O)c3cc(C#N)c(=O)n(CCCN4CCOCC4)c3nc12
inactive: outcome [6]
active: membrane potential signal change [10] -248% | inhibition [11] 112% | percent change from control (negative = decrease, positive = increase) [12] -54% | inhibition [13] 47.5% | inhibition [5] 67.5%

O=C(Nc1cccc(Cl)c1)Nc1ccccc1NS(=O)(=O)c1cccs1
inactive: outcome [10] | outcome [11] | outcome [5] | outcome [6]
active: percent change from control (negative = decrease, positive = increase) [12] -12.5% | inhibition [13] 36.5% | inhibition [14] 122% | fluorescence ratio (Tl flux) [15] 0.346 | inhibition [16] 78.7% | inhibition [17] 109%

O=C(CN1CCCCCC1)N1c2ccccc2Sc2ccc(C(F)(F)F)cc21
active: membrane potential signal change [10] 122% | percent change from control (negative = decrease, positive = increase) [12] 18.5% | inhibition [5] 46.5%
inactive: outcome [11] | outcome [13] | outcome [6]

Cc1ccc(-c2ccc(C3C(C#N)=C(N)Oc4n[nH]c(C)c43)o2)cc1 (stereo unspecified)
inactive: outcome [18] | outcome [19] | outcome [20] | outcome [21]
